Compound activity from PubChem BioAssay.
NS1 inh: inhibitors of influenza NS1 protein function. 270,000 tested, 0.4% active. AID 2326. Potency, µM (doses to about 46.1 µM), without a hit: at the top dose activity, positive = more growth; calls by dose curve; note: actives are rising curves; nearly all actives have a fitted effect of over 50% in size
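Compounds were scored for reversing the slow growth caused by influenza A NS1 in S. cerevisiae, measured by optical density at 600 nm. Assay medium contained 2% galactose at pH 6.0; NS1-free yeast of the same strain were the positive control.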
Pf growth 48h: inhibits P. falciparum growth in the first generation, 48 h; P. falciparum luciferase growth in erythrocytes, 48 h; Potency, µM (top dose mostly 28.7 µM), inactives show at the highest dose activity change, negative = inhibition, usual class: inhibitors; 310,000 tested, 5.9% active; AID 504832; note: % is set by controls: 0 for no effect and ±100 for the full control effect
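Growth was read as firefly luciferase luminescence after a 48 h, 37 C, 5% CO2 exposure of compounds to reporter-bearing P. falciparum cultures (0.1% parasitemia, 2% hematocrit final) in Albumax-supplemented RPMI 1640.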
HCV inhibitor: inhibitors of hepatitis C virus infection | 340,000 tested, 3.4% active | Potency, µM (doses to about 41.8 µM), for inactives: at the top dose activity change, negative = inhibition, hits mostly inhibitors | Huh7.5.1 HCVcc-Cre infection, luciferase reporter, 44 h; note: % is set by controls: 0 for no effect and ±100 for the full control effect
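Antiviral activity was scored by luciferase reporter output from cells infected with HCVcc-Cre (~0.5 moi) in presence of compound, 44 h infection period, cells seeded 1,000/well 4 h prior.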
Pf growth 96h: P. falciparum growth inhibition at 96 hours | P. falciparum luciferase reporter growth, 96 h | Potency, µM (series often up to 28.7 µM), inactives show at the highest dose activity change, negative = inhibition, hits mostly inhibitors | 320,000 tested, 6.9% active; note: % is set by controls: 0 for no effect and ±100 for the full control effect
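Erythrocytes infected with luciferase-expressing P. falciparum were dispensed at 2% hematocrit and 0.05% parasitemia (final), then incubated with compounds 96 hours at 37 C in 5% CO2. Luminescence after detection reagent addition reported growth.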
VACV Venus inh: inhibitors of vaccinia virus (Venus reporter). Vaccinia virus Venus reporter expression, fluorescence. AID 720580. Potency, µM (series often up to 36.5 µM), inactives show top-dose activity change, negative = inhibition, most hits filed as inhibitors. 330,000 tested, 0.46% active; calls by dose curve; tested in A549 cells; note: % is set by controls: 0 for no effect and ±100 for the full control effect; nearly all actives have a fitted effect of over 30% in size
VACV mCherry inh: inhibitors of vaccinia virus infection (mCherry reporter signal) | Vaccinia virus mCherry reporter infection, fluorescence | Potency, µM (doses to about 36.5 µM), for inactives: at the top dose activity change, negative = inhibition, usual class: inhibitors | 310,000 tested, 0.63% active; calls by dose curve; tested in A549 cells; note: % is set by controls: 0 for no effect and ±100 for the full control effect; nearly all actives have a fitted effect of over 35% in size
* = called active by the depositor; [ ] = remark or other dose. In the library only some 11% were active in any assay of this set; here they are far more common. Unless noted, calls come from the whole dose curve; as a rule, active = well fitted inhibition curve with a large enough effect; inconclusive = small, poorly fitted or top-dose-only effect, or another doubt; inactive = no such curve, though single readings can be large or run the other way. Potency is the fitted concentration of half-maximal effect.

COc1ccc(S(=O)(=O)Nc2ccc(Oc3ccsc3C(=O)O)cc2)cc1 was read as NS1 inh 2.7%, HCV inhibitor 3.7% and Pf growth 96h -3.4%.
For Cc1ccc(Nc2c(-c3ccc(C)o3)nc3cnccn23)cc1 the results were NS1 inh -13.0%, HCV inhibitor -24.9%, Pf growth 96h 0.738µM*, VACV Venus inh -0.2% and VACV mCherry inh -21.2%.
CC(=O)c1cccc(OCC(O)CNCCc2ccc(Cl)cc2)c1 (stereo not drawn) was read as NS1 inh 0.1%, Pf growth 48h -23.4%[0.00184 µM], HCV inhibitor -15.9%, Pf growth 96h 14.6%, VACV Venus inh -9.7% and VACV mCherry inh -2.0%.
NC(=O)c1nsc(C(=O)N(c2ccccc2)C(C(=O)NC2CCCC2)c2cccs2)c1N (stereo not drawn) was read as NS1 inh -6.6%, Pf growth 48h 2.8%, HCV inhibitor 1.0%, Pf growth 96h inconclusive, VACV Venus inh -14.6% and VACV mCherry inh -16.4%.
Screening Cc1c(Cl)cccc1NC(=O)C(=O)NCC(c1cccnc1)N1CCN(c2ccccc2)CC1 (stereo not drawn) returned VACV Venus inh -20.4% and VACV mCherry inh -12.6%.
For O=C1C(=Cc2ccc(Cl)cc2)Cc2ccccc21 the results were VACV Venus inh 16.1% and VACV mCherry inh 26.2%.
`Cc1cc(NC(=O)/C=C/c2ccc(F)cc2)n(-c2nc3ccccc3[nH]2)n1` gave NS1 inh 1.0%, Pf growth 48h inconclusive, HCV inhibitor inconclusive, Pf growth 96h -49.8%, VACV Venus inh -13.6% and VACV mCherry inh inactive.
For CCOc1ccc(CN2CCNC(=O)C2CC(=O)NCCc2cnccn2)cc1 (stereo not drawn) the results were NS1 inh 5.1%, Pf growth 48h -1.7%, HCV inhibitor 7.6%, Pf growth 96h 0.0%, VACV Venus inh -10.7% and VACV mCherry inh -0.2%.
`Fc1ccccc1OCCCCCCN1CCCC1` gave NS1 inh 0.2%, Pf growth 48h -29.3%, HCV inhibitor 7.94µM* and Pf growth 96h -9.3%.
O=C(NC1CCCCCC1)C1CCN(S(=O)(=O)c2c(Cl)cccc2Cl)CC1 was read as Pf growth 48h inconclusive, HCV inhibitor -22.4%, Pf growth 96h -27.7%, VACV Venus inh -19.1% and VACV mCherry inh -3.9%.
Cc1cc(C)nc(-n2nc(C)cc2NC(=O)CNCc2ccccc2)n1 was read as NS1 inh 10.1%, Pf growth 48h 6.7%, HCV inhibitor 0.2%, Pf growth 96h 3.9%[5.75 µM], VACV Venus inh -17.3% and VACV mCherry inh -11.7%.
For COc1ccc(C2=NS(=O)(=O)N(C)C(C(=O)N3CCc4ccccc4C3)=C2)cc1OC the results were NS1 inh 13.8%, Pf growth 48h inconclusive, HCV inhibitor 10µM*, Pf growth 96h 52.0%, VACV Venus inh -7.0% and VACV mCherry inh -21.2%.
Screening CC1CCCN(S(=O)(=O)c2ccccc2[N+](=O)[O-])C1 (stereo not drawn) returned NS1 inh 2.1%, Pf growth 48h -2.1%, HCV inhibitor -9.0%, Pf growth 96h 1.4%, VACV Venus inh -13.8% and VACV mCherry inh -19.7%.
`CCOC(=O)c1cc2c(=O)n3cccc(C)c3nc2n(CC2CCCO2)c1=NC(C)=O` (stereo not drawn) gave NS1 inh 3.6%, HCV inhibitor inconclusive, VACV Venus inh 23.6% and VACV mCherry inh -14.1%.
Screening OCCC1CN(Cc2cccc3nonc23)CCN1C1CCCCC1 (stereo not drawn) returned NS1 inh -2.6%, Pf growth 48h -1.8%, HCV inhibitor 2.4%, Pf growth 96h 14.7µM*, VACV Venus inh -17.5% and VACV mCherry inh -3.2%.
`O=C1COc2ccc(C(=O)CSc3nc4ccccc4c(=O)n3-c3ccc(Cl)c(Cl)c3)cc2N1` gave NS1 inh -1.7%, Pf growth 48h 10.4µM*, HCV inhibitor -8.1%, Pf growth 96h inconclusive, VACV Venus inh -2.1% and VACV mCherry inh -4.6%.
Screening CCS(=O)(=O)c1nc2ccccc2n1Cc1ccccc1Cl returned NS1 inh -34.2%, Pf growth 48h inconclusive, HCV inhibitor inconclusive, Pf growth 96h 10.4µM*, VACV Venus inh -5.8% and VACV mCherry inh inactive.
For O=C(c1ccc(-c2cc3ccccc3oc2=O)cc1)N1CCN(c2ccc(Cl)cc2[N+](=O)[O-])CC1 the results were NS1 inh 29.8%, Pf growth 48h inconclusive, HCV inhibitor 10µM*, Pf growth 96h inconclusive, VACV Venus inh -20.8% and VACV mCherry inh inactive.
For O=C(CN(c1ccc(Cl)cc1)S(=O)(=O)c1ccc(Cl)c([N+](=O)[O-])c1)NCCc1ccc(F)cc1 the results were NS1 inh 10.3%, Pf growth 48h inconclusive, HCV inhibitor inconclusive, Pf growth 96h 11.7µM*, VACV Venus inh -8.1% and VACV mCherry inh inconclusive.
Cc1ccc(C)c(Cn2c3ccccc3c3cnn(CC(=O)NCc4ccccn4)c(=O)c32)c1 was read as NS1 inh 3.4%, Pf growth 48h inconclusive, HCV inhibitor 10.8%, Pf growth 96h 11.7µM*, VACV Venus inh 0.0%[7.34 µM] and VACV mCherry inh inactive[7.34 µM].
`CC(C)(C)c1ccc(OCC(=O)N2CCN(c3ccccn3)CC2)cc1` gave Pf growth 48h inconclusive, HCV inhibitor -15.5% and Pf growth 96h inconclusive.
For Cc1cccc(C(C)(C)C)c1OCCCCN1CCCC1 the results were NS1 inh -4.8%, HCV inhibitor inconclusive, Pf growth 96h 9.28µM*, VACV Venus inh -21.7% and VACV mCherry inh -22.3%.
For COc1ccc(C(=O)COC(=O)c2cc(-c3cccs3)nc3ccccc23)cc1 the results were VACV Venus inh -2.5% and VACV mCherry inh -9.6%.
Screening COc1ccc(C2=NN(C(=O)CN3CCCCC3)C(c3ccc(C)cc3)C2)cc1 (stereo not drawn) returned NS1 inh 0.4%, Pf growth 48h inconclusive, HCV inhibitor -0.5%, Pf growth 96h 2.5%, VACV Venus inh -23.5% and VACV mCherry inh -12.6%.
Cc1ccc2c(c1)-c1c(ssc1=S)C(C)(C)N2C(=O)CSc1nncn1C was read as NS1 inh 15.0%, Pf growth 48h inconclusive, HCV inhibitor 10µM*, Pf growth 96h 5.1% and VACV Venus inh -25.6%.
Screening Cc1cccc(C)c1NC1=NC(C)(C)N=C(N)N1 returned NS1 inh 1.4%, Pf growth 48h 5.0%, HCV inhibitor 1.5%, Pf growth 96h 131.5%, VACV Venus inh -4.6% and VACV mCherry inh -12.1%.
Screening C/C(=N\OCC(=O)N/N=C/c1ccc(C)cc1O)c1cccs1 returned NS1 inh -20.1%, Pf growth 48h 7.7%, HCV inhibitor 10µM* and Pf growth 96h 107.8%.
`Cc1cc(C)c(C#N)c(SCS(=O)Cc2ccccc2)n1` (stereo not drawn) gave NS1 inh -7.1%, Pf growth 48h 23.9%, HCV inhibitor inconclusive, Pf growth 96h -9.6%, VACV Venus inh 3.9% and VACV mCherry inh -10.0%.
